According to the supplement of paper PMC6555819:

Assays:
Assay in all cases: PBM binding z-score (relative to random genomic background probes); higher = stronger binding; sequences stand for … in GC…GCGATTGACAGCGTAGAATGAAGG
[1] = tested on: RARb homodimer (NR concentration 270 nM)
In short: (§1)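 Regression normalization was applied to scanned fluorescence from custom Agilent 4×180K protein-binding microarrays. Before scanning, arrays were incubated 1 h with ligand-free nuclear receptor dimers, and binding was detected with antibodies against each partner (one per run). Binding z-scores use the random background probes as reference.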

[2] = tested on: RARg:RXRa (NR concentration 270 nM, RXRa partner concentration 90 nM)
In short: as §1

[3] = tested on: RARg homodimer (NR concentration 270 nM)
In short: as §1

[4] = tested on: RXRa DBDmut IVT, anti-RXR (DBD mutation: RXRa K156A/R161A, NR concentration 90 nM)
In short: as §1

[5] = tested on: RXRa homodimer (NR concentration 180 nM)
In short: as §1

[6] = tested on: THRa:RXRa (NR concentration 90 nM, RXRa partner concentration 90 nM)
In short: as §1

[7] = tested on: THRa homodimer (NR concentration 90 nM)
In short: as §1

[8] = tested on: VDR homodimer (NR concentration 270 nM)
In short: as §1

Sequence | PBM binding z-score [1] | PBM binding z-score [2] | PBM binding z-score [3] | PBM binding z-score [4] | PBM binding z-score [5] | PBM binding z-score [6] | PBM binding z-score [7] | PBM binding z-score [8]
TAGCCTAGGTCAGTTCGGGCCAGTATACGCTATA | 2.51 | 2.29 | 3.3 | 0.0401 | 0.716 | 4.04 | 0.352 | 0.242
ACTAGCAGGCCAAGGGTCTCTCAAGATTAGTCCG | -0.0592 | -0.0301 | 0.272 | -0.533 | 0.0173 | -0.234 | -0.93 | -0.872
TTACCAGGGTGAAGGTCGTTGATCCCTCTGTAGA | 1.74 | 1.16 | 0.774 | -0.374 | 2.14 | 1.84 | 0.461 | 0.856
CCTTACGGGTCACGAGGTTATAGGACGACGAGCG | 3.83 | 6.08 | 5.52 | 1.46 | 7.19 | 3.68 | 1.02 | 1.85
CATACAGGGTCAGCTAGGCCAGTGTAGGGACGGC | 3.34 | 4.2 | 4.67 | 1.57 | 3.89 | 3.07 | 0.856 | 1.07
ATCCCTAGGTAAAGTTCAGTGAAAGATCGATAGA | 2.36 | 1.81 | 1.95 | 1.28 | 1.16 | 1.07 | 0.22 | 2.35
ATATGTAGGTTATCGGGACATTCAGTTTGCGCAT | 1.09 | 0.79 | 1.16 | 0.776 | 1.03 | 1.72 | 1.55 | 1.48
GGAACGAGGGCGTTCGAGTTGATAGCATGGCGAT | -0.589 | 0.0515 | 0.202 | 2.26 | -0.0265 | 2.16 | -1.11 | 2.02
ACTCGGAGGCCAAAGGTCAGAGCTACGCCAGTGA | 4.54 | 6.25 | 4.8 | 0.776 | 6.62 | 3.06 | -0.031 | 0.616
TCATATAGGTACTACAGGTGAAAGTCGGCATCTA | 0.25 | 0.654 | 0.428 | 1.33 | 0.935 | 0.692 | -0.00751 | 0.023
AGTCAAAGTTCAGGACGAGGTAACTTAAAGCACG | 3.3 | 4.79 | 5.03 | 3.03 | 3.16 | 3.94 | 1.7 | 2.28
GCTGCTAGGTCTACTGATGGTCAGCTAAAGCTCG | -0.175 | -0.238 | -0.555 | 0.147 | -0.738 | -0.635 | -0.572 | -0.893
GCTCGGAGGAAAAGGTCAGAGCTTTGTCCGTAGA | 4 | 4.34 | 4.89 | -0.162 | 4.74 | 2.22 | -0.291 | -0.277
CGTTCAAGGTCAAGGTCAGTGAAAGAGACTCGAA | 5.27 | 6.92 | 7.85 | 3.86 | 6.6 | 4.48 | 4.1 | 3.59
GTACCAAGGTGAAGAGGTCGTTGATGAGTAGGCG | 2.46 | 3.26 | 1.79 | 0.608 | 2.65 | 2.47 | 1.09 | 2.21
ATCTCTAGGAAAAGATAGTTCAGTGAATGCAAAT | 0.679 | 0.447 | 0.556 | 0.143 | 0.0291 | 0.206 | -0.344 | 0.566
CAAACTAGGTCACGAAAGGTCATAGTCGAATGAC | 5.66 | 7.6 | 8.4 | 2.64 | 8.01 | 5.09 | 2.8 | 3.75

Sequence | PBM binding z-score [1] | PBM binding z-score [2] | PBM binding z-score [3] | PBM binding z-score [4] | PBM binding z-score [5] | PBM binding z-score [6] | PBM binding z-score [7] | PBM binding z-score [8]
CGTCCAAGATCAAAGGTCAGTGAAGAGATGACGG | 4.44 | 4.65 | 4.54 | 0.609 | 5.07 | 2.59 | 0.239 | 1.07
CGAACTAGGTCAGGGACAGTGAATCTCCGCACGC | 2.17 | 2.92 | 3.51 | 0.647 | 1.47 | 2.23 | 1.07 | -0.0543
CTTCGGAGGACAGAAGGTCAGAGCTGTCCGCTTT | 3.32 | 3.58 | 3.53 | -0.00556 | 2.14 | 2.31 | -0.137 | -0.0466
GCTTACGGGTCAAAGGTTATAGCTTGAATAGAAT | 3.13 | 6.69 | 4.63 | 2.37 | 8.87 | 3.57 | -0.0839 | 1.45
AGAATGAGGTTACCAAAGATTAGGGAAACGCTTG | 0.628 | 1.99 | 1.59 | 0.929 | 2.53 | 2.69 | 0.581 | 0.29
TAGCCTAGGTCATTCAGGGGCCAGTATAGAAAGC | 3.29 | 6.13 | 4.44 | 1.6 | 2.84 | 3.45 | 0.509 | 1.32
AGAATGAGGTTATAAGTAGATCAGGGAAGAAAGT | 0.89 | 1.35 | 0.794 | 1.41 | 2.12 | 2.1 | 0.689 | 1.09
AGAACGAGGGCACTGAGTTGATAGCACGGGTGGC | 0.877 | 1.03 | 1.64 | 1.71 | 1.02 | 1.19 | 0.176 | 2.94
GCTCGGCGGACAAGGTCAGAGCTTTGTCCGTAGA | 2.47 | 2.59 | 2.54 | -0.314 | 2.11 | 2.25 | 0.553 | 0.0541
AGAATGAGGTTAAGATCAGGGACACAGAATACAT | 1.6 | 2.36 | 2.14 | 1.14 | 2.48 | 3.39 | 2 | 1.12
CCTCGGAGGACAACAGGAGGTCAGAGATGCCAGA | 3.66 | 3.42 | 3.31 | 0.124 | 1.95 | 2.83 | 1.02 | 1.41
CCTCGGAGGCCAGAAGGTCAGAGCTGTCCGCTTT | 3.49 | 3.66 | 3.12 | -0.11 | 2.05 | 1.67 | 0.0524 | -0.311
GGAACGAGGGCATTCGAGTTGATGGCATGGCGAT | 0.552 | 1.05 | 1.17 | 3.15 | 0.655 | 2.96 | -0.631 | 3.46
CTAGACAGGTGAGAAGGTAACTCAGCCTCGATTA | 0.253 | 0.538 | 0.499 | -0.295 | 0.228 | 0.0525 | -0.0949 | -0.377
CGTCCAAGTTCAAGGTCAGTGAAAGAGACTCGAA | 4.11 | 4.76 | 5.33 | 4.51 | 3.82 | 3.56 | 2.47 | 4.98
CCCACTGGGCCAAAAAGGTCATTGATGCCGATAA | 4.44 | 4.8 | 4.56 | 0.161 | 5.23 | 3.02 | 0.878 | 2.74
ATCTCTAGTTAAAGTTCAGTGAAAGATCGATAGA | 2.53 | 1.88 | 2.04 | 1.84 | 1.22 | 0.988 | 0.202 | 2.47
